Experimental data from PubChem BioAssay (NCI).
About 79,000 compounds went through this panel and 15% of them were active in at least one assay; those are over-represented in the sample as a whole. Active and inactive are the calls of the source. Rule as the data show it: active = growth inhibition above about 70%; inactive = the rest.

Legend:
[1] = NCI Yeast Anticancer Drug Screen. Data for the rad52 strain (AID 147);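 also: 0% = growth of vehicle-treated control cultures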; settings: S. cerevisiae rad52 mutant growth inhibition, hits give high values
In short: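 Vehicle-treated cultures served as the reference for growth inhibition of compound-exposed yeast bearing a DNA repair mutation.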

[2] = NCI Yeast Anticancer Drug Screen. Data for the wt1 strain (AID 149);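 also: 0% = growth of vehicle-treated wt1 cultures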; settings: S. cerevisiae wt1 strain (SPY 50644) growth inhibition, hits give high values
In short: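 Each compound is tested on wt1 yeast and the loss of growth versus vehicle gives the inhibition value.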

[3] = NCI Yeast Anticancer Drug Screen. Data for the rad50EPP+ strain (AID 151);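 also: 0% = growth of vehicle-treated control cultures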; settings: S. cerevisiae rad50 mutant strain, hits give high values
In short: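 In this screen, rad50EPP+ yeast were exposed to compounds. Growth inhibition was scored against vehicle-treated controls.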

[4] = NCI Yeast Anticancer Drug Screen. Data for the mgt1 strain (AID 153); settings: S. cerevisiae mgt1 mutant growth inhibition, hits give high values
In short: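 mgt1 strain exposed; growth vs vehicle control recorded as inhibition.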

[5] = NCI Yeast Anticancer Drug Screen. Data for the rad50 strain (AID 155);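 also: 0% = growth of vehicle-only cultures of the same strain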; settings: S. cerevisiae rad50 strain growth inhibition, hits give high values
In short: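 Vehicle-treated cultures provide the reference for the growth inhibition reported for compound-exposed, repair-deficient yeast.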

[6] = NCI Yeast Anticancer Drug Screen. Data for the mec2-1 strain (AID 157); settings: S. cerevisiae mec2-1 strain, hits give high values
In short: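 Vehicle-treated cultures served as reference for growth inhibition of compound-exposed mec2-1 yeast.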

[7] = NCI Yeast Anticancer Drug Screen. Data for the rad14 strain (AID 159);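 also: 0% = growth of vehicle-treated control cultures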; settings: S. cerevisiae rad14 strain growth inhibition, hits give high values
In short: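 Inhibition of growth is reported for a repair-deficient yeast mutant following compound treatment, calculated relative to cultures that received vehicle.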

[8] = NCI Yeast Anticancer Drug Screen. Data for the sgs1 mgt1 strain (AID 161);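 also: 0% = growth of cultures given vehicle only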; settings: S. cerevisiae sgs1 mgt1 strain, hits give high values
In short: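 Inhibition of yeast growth, normalised to vehicle-treated controls, is reported for a strain bearing genetic alterations in DNA damage repair.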

[9] = NCI Yeast Anticancer Drug Screen. Data for the CLN2oe strain (AID 163);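 also: 0% = growth of vehicle-only control cultures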; settings: S. cerevisiae CLN2oe strain, hits give high values
In short: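 Inhibition relative to vehicle-treated yeast is reported. Cells: strain with genetic alteration in cell-cycle control, grown with compound.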

[10] = NCI Yeast Anticancer Drug Screen. Data for the cln2 rad14 strain (AID 165);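 also: 0% = growth equal to vehicle treated cultures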; settings: S. cerevisiae cln2 rad14 strain, hits give high values
In short: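 Each compound was tested on cln2 rad14 yeast. Inhibition of growth was calculated against vehicle-exposed controls.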

[11] = NCI Yeast Anticancer Drug Screen. Data for the bub3 strain (AID 167); settings: S. cerevisiae bub3 mutant strain, hits give high values
In short: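 Mutant yeast screening strain plus compound; vehicle-treated cultures serve as the 0% inhibition reference.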

[12] = NCI Yeast Anticancer Drug Screen. Data for the wt2 strain (AID 169); settings: S. cerevisiae wt2 strain growth inhibition, hits give high values
In short: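 Inhibition of yeast growth was determined after compound treatment, normalised to controls receiving only vehicle.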

[13] = NCI Yeast Anticancer Drug Screen. Data for the mlh1 strain (AID 171);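 also: 0% = growth of vehicle-treated control cultures of the same strain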; settings: S. cerevisiae mlh1 strain growth inhibition, hits give high values
In short: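 Vehicle-normalised growth inhibition of a repair- or checkpoint-altered yeast strain following compound treatment.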

[14] = NCI Yeast Anticancer Drug Screen. Data for the sgs1 strain (AID 173);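 also: 0% = growth of vehicle-only control cultures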; settings: S. cerevisiae sgs1 mutant, hits give high values
In short: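 Screen format: yeast with repair or checkpoint alterations, compound exposure, growth read relative to vehicle.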

[15] = NCI Yeast Anticancer Drug Screen. Data for the mlh1 rad18 strain (AID 175); settings: S. cerevisiae mlh1 rad18 strain growth inhibition, hits give high values
In short: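 Vehicle-treated cultures served as the reference for growth inhibition in a yeast strain carrying DNA damage repair alterations exposed to each compound.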

[16] = NCI Yeast Anticancer Drug Screen. Data for the rad18 strain (AID 177); settings: S. cerevisiae rad18 mutant growth inhibition, hits give high values
In short: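 Test articles were incubated with altered yeast defective in DNA damage repair. Results are given as inhibition of growth versus vehicle.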

[17] = at 5.0 µM (retest, dose inferred, filed as 0.5)
[18] = at 50.0 µM (retest, dose inferred, filed as 5.0)

Measured: growth inhibition

CCC(C)(C)c1ccc(Oc2ccccc2)c(N)c1
active: [1]; at 11.0 µM 96% | [1]; at 33.0 µM 99% | [1]; at 100.0 µM 98% | [2]; at 11.0 µM 97% | [2]; at 33.0 µM 99% | [2]; at 100.0 µM 98% | [3]; at 33.0 µM 84% | [3]; at 100.0 µM 90% | [4]; at 11.0 µM 96% | [4]; at 33.0 µM 99% | [4]; at 100.0 µM 99% | [5]; at 11.0 µM 94% | [5]; at 33.0 µM 98% | [5]; at 50.0 µM 90.5% | [5]; at 100.0 µM 99% | [6]; at 11.0 µM 96% | [6]; at 33.0 µM 99% | [6]; at 50.0 µM 93.2% | [6]; at 100.0 µM 99% | [7]; at 11.0 µM 97% | [7]; at 33.0 µM 99% | [7]; at 100.0 µM 99% | [8]; [18] 97% | [8]; at 50.0 µM 93.5% | [9]; at 11.0 µM 96% | [9]; at 33.0 µM 99% | [9]; at 100.0 µM 97% | [10]; [18] 99% | [10]; at 50.0 µM 92.3% | [11]; at 11.0 µM 95% | [11]; at 33.0 µM 99% | [11]; [18] 99% | [11]; at 50.0 µM 92.3% | [11]; at 100.0 µM 98% | [12]; at 11.0 µM 97% | [12]; at 33.0 µM 99% | [12]; at 100.0 µM 99% | [13]; at 11.0 µM 95% | [13]; at 33.0 µM 98% | [13]; at 100.0 µM 98% | [14]; at 11.0 µM 94% | [14]; at 33.0 µM 99% | [14]; at 100.0 µM 98% | [15]; at 50.0 µM 91.2% | [16]; at 11.0 µM 94% | [16]; at 33.0 µM 99% | [16]; at 100.0 µM 97%
inactive: [1]; at 1.2 µM -21% | [1]; at 3.7 µM -4% | [2]; at 1.2 µM -15% | [2]; at 3.7 µM -12% | [3]; at 1.2 µM 3% | [3]; at 3.7 µM 36% | [3]; at 11.0 µM 66% | [4]; at 1.2 µM -16% | [4]; at 3.7 µM -1% | [5]; at 1.2 µM -33% | [5]; at 3.7 µM -6% | [5]; [17] 42% | [5]; [18] 51% | [6]; at 1.2 µM -40% | [6]; at 3.7 µM -24% | [6]; [17] 44% | [6]; [18] 50% | [7]; at 1.2 µM -2% | [7]; at 3.7 µM 13% | [8]; [17] 2% | [9]; at 1.2 µM -22% | [9]; at 3.7 µM -2% | [10]; [17] 62% | [11]; at 1.2 µM -10% | [11]; at 3.7 µM -6% | [11]; [17] 36% | [12]; at 1.2 µM -17% | [12]; at 3.7 µM 0% | [13]; at 1.2 µM -30% | [13]; at 3.7 µM -18% | [14]; at 1.2 µM -17% | [14]; at 3.7 µM 6% | [15]; [17] 39% | [15]; [18] 45% | [16]; at 1.2 µM -31% | [16]; at 3.7 µM -7%

O=[N+]([O-])c1ccc(/C=C\c2ccc3c(c2)OCO3)c([N+](=O)[O-])c1
active: [1]; at 100.0 µM 83% | [3]; at 33.0 µM 84% | [3]; at 100.0 µM 78% | [5]; [18] 92% | [5]; at 50.0 µM 85.2% | [5]; at 100.0 µM 85% | [6]; [18] 97% | [6]; at 50.0 µM 83% | [6]; at 100.0 µM 80% | [7]; at 100.0 µM 80% | [8]; [18] 88% | [8]; at 50.0 µM 78.6% | [10]; [18] 76% | [11]; [18] 93% | [11]; at 50.0 µM 99% | [14]; at 100.0 µM 79% | [15]; [18] 96%
inactive: [1]; at 1.2 µM 3% | [1]; at 3.7 µM 12% | [1]; at 11.0 µM 26% | [1]; at 33.0 µM 54% | [2]; at 1.2 µM -2% | [2]; at 3.7 µM -2% | [2]; at 11.0 µM 2% | [2]; at 33.0 µM 6% | [2]; at 100.0 µM 35% | [3]; at 1.2 µM 12% | [3]; at 3.7 µM 30% | [3]; at 11.0 µM 69% | [4]; at 1.2 µM -2% | [4]; at 3.7 µM 2% | [4]; at 11.0 µM 5% | [4]; at 33.0 µM 20% | [4]; at 100.0 µM 17% | [5]; at 1.2 µM 3% | [5]; at 3.7 µM 15% | [5]; [17] 33% | [5]; at 11.0 µM 29% | [5]; at 33.0 µM 54% | [6]; at 1.2 µM -3% | [6]; at 3.7 µM -3% | [6]; [17] 9% | [6]; at 11.0 µM 3% | [6]; at 33.0 µM 20% | [7]; at 1.2 µM 1% | [7]; at 3.7 µM 2% | [7]; at 11.0 µM 12% | [7]; at 33.0 µM 24% | [8]; [17] 11% | [9]; at 1.2 µM -2% | [9]; at 3.7 µM -3% | [9]; at 11.0 µM 7% | [9]; at 33.0 µM 16% | [9]; at 100.0 µM 25% | [10]; [17] 2% | [10]; at 50.0 µM 25.2% | [11]; at 1.2 µM -7% | [11]; at 3.7 µM -7% | [11]; [17] 2% | [11]; at 11.0 µM -5% | [11]; at 33.0 µM 28% | [11]; at 100.0 µM 68% | [12]; at 1.2 µM -2% | [12]; at 3.7 µM -3% | [12]; at 11.0 µM -1% | [12]; at 33.0 µM 8% | [12]; at 100.0 µM 66% | [13]; at 1.2 µM -1% | [13]; at 3.7 µM 1% | [13]; at 11.0 µM 7% | [13]; at 33.0 µM 16% | [13]; at 100.0 µM 63% | [14]; at 1.2 µM -2% | [14]; at 3.7 µM 1% | [14]; at 11.0 µM 9% | [14]; at 33.0 µM 19% | [15]; [17] 12% | [15]; at 50.0 µM 65.7% | [16]; at 1.2 µM -1% | [16]; at 3.7 µM 6% | [16]; at 11.0 µM 11% | [16]; at 33.0 µM 27% | [16]; at 100.0 µM 64%

OB(O)c1ccccc1C#Cc1ccccc1
active: [5]; at 50.0 µM 96.3% | [8]; at 50.0 µM 76.8% | [11]; at 50.0 µM 76.8%
inactive: [1]; at 1.2 µM 3% | [1]; at 3.7 µM 4% | [1]; at 11.0 µM 8% | [1]; at 33.0 µM 21% | [1]; at 100.0 µM 27% | [2]; at 1.2 µM -2% | [2]; at 3.7 µM -2% | [2]; at 11.0 µM 2% | [2]; at 33.0 µM 8% | [2]; at 100.0 µM 15% | [3]; at 1.2 µM -1% | [3]; at 3.7 µM 3% | [3]; at 11.0 µM 12% | [3]; at 33.0 µM 33% | [3]; at 100.0 µM 34% | [4]; at 1.2 µM 1% | [4]; at 3.7 µM 3% | [4]; at 11.0 µM 8% | [4]; at 33.0 µM 14% | [4]; at 100.0 µM 18% | [5]; at 1.2 µM 5% | [5]; at 3.7 µM 13% | [5]; [17] -14% | [5]; at 11.0 µM 20% | [5]; at 33.0 µM 29% | [5]; [18] 21% | [5]; at 100.0 µM 43% | [6]; at 1.2 µM -1% | [6]; at 3.7 µM 6% | [6]; [17] -5% | [6]; at 11.0 µM 12% | [6]; at 33.0 µM 21% | [6]; [18] 1% | [6]; at 50.0 µM 64.5% | [6]; at 100.0 µM 28% | [7]; at 1.2 µM 2% | [7]; at 3.7 µM 2% | [7]; at 11.0 µM 12% | [7]; at 33.0 µM 27% | [7]; at 100.0 µM 37% | [8]; [17] -16% | [8]; [18] 22% | [9]; at 1.2 µM 7% | [9]; at 3.7 µM 9% | [9]; at 11.0 µM 23% | [9]; at 33.0 µM 43% | [9]; at 100.0 µM 40% | [10]; [17] -12% | [10]; [18] 13% | [10]; at 50.0 µM 55.8% | [11]; at 1.2 µM 8% | [11]; at 3.7 µM 2% | [11]; [17] -20% | [11]; at 11.0 µM 21% | [11]; at 33.0 µM 34% | [11]; [18] 43% | [11]; at 100.0 µM 46%
